PfHsp90 set2 = growth inhibition of PfHsp90-expressing yeast, primary screen, antimalarial PfHsp90 inhibitor project, S. cerevisiae, BacTiter-Glo luminescence, single point, set 2; BacTiter-Glo ATP, 48 h; yeast lacking PDR1 and PDR3 efflux regulators; AID 504621, 2011; 310,000 compounds, 0.32% hits; inhibition, % at 9.4 µM;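 active = every replicate shows inhibition above about 80%, whatever the replicate mean, limit read from the data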;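 note: 0% = DMSO neutral controls and 100% = 20 µM radicicol positive controls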
NALP3 yeast inh = NALP3 inflammasome inhibitors in reconstituted yeast, primary screen, luminescence, uHTS; 330,000 compounds, 0.39% hits; inhibition, % at 10 µM; Yeast reconstituted NLRP3/ASC/caspase-1, beta-gal luminescence, 24 h;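 active = inhibition of 50% or more; inactive = inhibition below 50%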;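 note: plate controls were induced DMSO wells for no effect and uninduced yeast grown without galactose for full effect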
tim10-1 inh = growth inhibitors of tim10-1 mutant yeast, primary screen, luminescence, uHTS. AID 463190, 2010. 330,000 compounds, 2.2% hits. inhibition, % at 20 µM. S. cerevisiae tim10-1 ts strain growth, BacTiter-Glo, 24 h;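 active = inhibition of at least 40%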;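 note: mutant grown at 25 °C; 0% = DMSO wells with yeast and 100% = wells holding no yeast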
tim23-1 inh = growth inhibitors of tim23-1 mutant yeast, primary screen, luminescence, uHTS | S. cerevisiae tim23-1 growth, BacTiter-Glo luminescence, 24 h | AID 463212, 2010 | inhibition, % at 20 µM | 330,000 compounds, 1.3% hits;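 active = growth inhibition of the mutant yeast at or above 50%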;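 note: temperature-sensitive mutant grown at 25 °C; plate controls were DMSO-treated mutant yeast for no effect and medium wells lacking yeast for full effect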
TIM10 inh = growth inhibitors of isogenic TIM10 control yeast, primary screen, counter-screen for tim10-1 yeast inhibitor project, luminescence, uHTS; inhibition, % at 10 µM; S. cerevisiae TIM10 strain growth, BacTiter-Glo luminescence, 24 h; 330,000 compounds, 1.4% hits;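 active = inhibition of 40% or more at the single tested concentration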;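 note: wild-type TIM10 isogenic control strain grown at permissive 25 °C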
tim10-1 conf = growth inhibitors of tim10-1 mutant yeast, confirmation, single concentration, luminescence, S. cerevisiae. shares compounds with tim10-1 inh. 7,400 compounds, 56% hits. S. cerevisiae tim10-1 ts strain growth, BacTiter-Glo, 24 h. inhibition, % at 20 µM;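 active = inhibition of yeast growth at or above a set limit in either of two repeat tests at 20 µM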;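 note: tim10-1 mutant grown at permissive 25 °C to find synthetic lethal compounds; 0% = DMSO yeast wells and 100% = medium wells without yeast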
TIM10 conf = growth inhibitors of wild-type TIM10 yeast, confirmation, counter-screen for tim10-1 synthetic lethality project, single concentration, luminescence, S. cerevisiae | shares compounds with TIM10 inh | S. cerevisiae tim10 strain growth, BacTiter-Glo luminescence, 24 h | inhibition, % at 10 µM | 4,600 compounds, 63% hits;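 active = inhibition of yeast growth at or above a set limit in either of two replicates at 10 µM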;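 note: this counterscreen used the strain with wild-type TIM10; 0% = yeast with DMSO and 100% = medium wells lacking yeast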
An asterisk follows results filed as active; nt = not tested or not shown. This is a sample that favours compounds with a hit; in the whole collection about 3.7% have one here.

SMILES | PfHsp90 set2 | NALP3 yeast inh | tim10-1 inh | tim23-1 inh | TIM10 inh | tim10-1 conf | TIM10 conf
COC(=O)C(=C/C(C)=C/c1cccs1)C(=O)OC | 6 | 48 | 44* | 38 | 43* | 28 | 43*
COc1ccc(C(=O)/C=C/c2ccc(N3CCCCC3)c([N+](=O)[O-])c2)cc1 | 4 | 12 | 13 | 20 | 18 | nt | nt
O=C(NCc1ccco1)c1ccccc1Nc1ccc(F)cc1 | -5 | 17 | 52* | 47 | 44* | 47* | 36*
O=C(COC(=O)/C=C/C(=O)OCC(=O)NC12CC3CC(CC(C3)C1)C2)NC12CC3CC(CC(C3)C1)C2 | -16 | 25 | 56* | 36 | 45* | 43* | 13
CCc1n[nH]c(=S)n1/N=C/c1ccc(N(CC)CC)cc1 | -2 | 34 | 42* | 19 | 45* | 11 | 23
CC12C(=O)N(c3nccs3)C(=O)C1C1C=CC2C1 (centres undefined) | -1 | 1 | -2 | 0 | -9 | nt | nt
O=C(c1ccc2c3n(nc2c1)-c1ccccc1CO3)N1CCOCC1 | 29 | 2 | 48* | 49 | 41* | 51* | 31*
CCOC(=O)C1=C(C)Nc2nc(=S)[nH]n2C1c1ccc(Cl)cc1 (centres undefined) | -30 | 36 | 55* | 44 | 48* | 44* | 1
CC(C)Cn1c(=S)[nH]c2cc(Cl)ccc21 | -7 | 30 | 43* | 49 | 50* | 18 | 26
Cn1cccc1Cc1nnc(SCC(=O)Nc2ccc3c(c2)OCO3)n1CCc1ccccc1 | -7 | 8 | 12 | 24 | 10 | nt | nt
CCOc1ccc(/C=N/NC(=O)c2csc(C)c2C)c(OCC)c1 | 5 | 21 | 5 | 6 | -13 | nt | nt
Clc1ccc(C2Nc3cccc4cccc(c34)N2)cc1 | -17 | 23 | 11 | 33 | 11 | nt | nt
CCOc1ccccc1CNC(=O)c1ccc(NC(=O)C2=C(C)OCCS2)cc1 | -5 | 16 | 33 | 20 | -20 | nt | nt
Cc1sc2ncnc(Sc3nnnn3-c3ccccc3)c2c1C | -30 | 38 | 38 | 33 | 28 | nt | nt
Oc1ccc(CN2CCN(c3ccccc3)CC2)c2cccnc12 | 12 | -27 | 66* | 18 | -34 | -37 | nt
O=C(CCl)N1c2ccccc2OCC1c1ccccc1 (centres undefined) | -34 | -8 | 39 | 46 | 28 | nt | nt
O=C(Nc1ncc2c(n1)-c1ccccc1CC2)c1ccc(F)cc1 | -10 | 13 | 40* | 35 | 26 | 26 | nt
Cn1c2ccccc2c(=O)c2ccc(NCCc3cccs3)cc21 | 18 | 4 | 13 | 36 | -9 | nt | nt
O=C(CN1CCCCC1)Nc1nnc(-c2ccccc2)s1 | nt | 27 | 12 | 4 | -13 | nt | nt
O=C(CNc1cccc(C(F)(F)F)c1)N/N=C/c1cccc(Br)c1 | -28 | 19 | 44* | 18 | 49* | 24 | -28
Cc1cc(C(F)F)n2nc(C(=O)Nc3sc4c(c3C#N)CCC(C)C4)nc2n1 (centres undefined) | nt | 5 | 57* | 48 | 42* | 48* | 42*
COc1cccc(-c2nc(C(=O)NCC3CCCO3)cc3c2[nH]c2ccccc23)c1 (centres undefined) | -23 | 17 | 31 | 29 | 17 | nt | nt
COc1ccc(-c2nn(CCC#N)cc2C(=O)Nc2cccc(C(=O)O)c2)cc1[N+](=O)[O-] | -16 | 15 | 7 | -3 | 12 | nt | nt
O=C(Nc1ccc(F)cc1)c1cccc2c1C(=O)N(Cc1ccccn1)C2 | -2 | 14 | 68* | 35 | 44* | 65* | -32

Screening results deposited in PubChem BioAssay by several laboratories.
